Results filed as inconclusive are left out. Activity calls are given as the source filed them. Calls come from the whole dose curve; as a rule, active = well fitted inhibition curve with a large enough effect; inconclusive = small, poorly fitted or top-dose-only effect; inactive = flat fitted curve, though single readings scatter.
Assay: P-glycoprotein substrates identified in KB-8-5-11 adenocarcinoma cell line, qHTS therapeutic library screen (AID 1346987); note: nearly all actives have a fitted effect of over 65% in size
Settings: KB-8-5-11 (P-gp overexpressing) viability, CellTiter-Glo, 72 h; series mostly up to 44.5 µM; activity change, negative = cytotoxicity: at the top concentration
Outline: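 Compounds are pinned in dose-response onto KB-8-5-11 cells (500 cells/well, colchicine-free medium) and left 72 h at 37 degree C. CellTiter-Glo luminescence then yields AC50 values.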
% is set by controls: 0 for no effect and ±100 for the full control effect.

Row | SMILES | activity change, negative = cytotoxicity | outcome
1 | COc1cc(O)c2c(c1)C1=CC(O)C(O)CC1(C)OC2=O (configuration not stated) | -0.926% (inactive) | –
2 | CC1(c2nc3c(C(N)=O)cccc3[nH]2)CCCN1 (configuration not stated) | – | inactive
3 | C[C@H](N)C(=O)N[C@@H](Cc1ccc(O)cc1)C(=O)N1CCC[C@H]1C(=O)NCC(=O)N[C@@H](CCCCN)C(=O)N[C@@H](Cc1ccccc1)C(N)=O | – | inactive [at 9.29 µM]
4 | C[C@H](NC(c1cccc(C[P+](=O)O)c1)[C@H](C)O)c1ccc(Cl)c(Cl)c1 (some centres not stated) | – | inactive
5 | COc1c2c(c(C)c3c1C(=O)OC3)OC1(C)CC(O)C34OC(OC)(OC3(C)C)C(O)CC4(C)C1C2 (configuration not stated) | – | inactive [at 17.3 µM]
6 | CC/C=C\CC1C(=O)C=CC1(CCCCCCCC(=O)O)OC(C)=O (configuration not stated) | 2.81% (inactive) | –
7 | C=C1C(=O)OC2C1C(O)CC1(C)C(O)CCC(C=O)C21 (configuration not stated) | 5.1% (inactive) | –
8 | C=C1CC23CC1CCC2C12OC(=O)C(C)(CCC1O)C2C3C(=O)O (configuration not stated) | 7.05% (inactive) | –
9 | CC1(C)CC[C@]2(C(=O)O[C@@H]3O[C@H](CO)[C@@H](O)[C@H](O)[C@H]3O)CC[C@]3(C)C(=CCC4[C@@]5(C)C[C@@H](O)[C@H](O)C(C)(C)C5[C@H](O)C[C@]43C)[C@@H]2[C@@H]1O (some centres not stated) | – | inactive [at 17.3 µM]
10 | CC1(C)CC[C@]2(C(=O)O)CC[C@]3(C)C(=CCC4[C@@]5(C)CC[C@H](O[C@@H]6O[C@H](C(=O)O)[C@@H](O[C@@H]7OC[C@@H](O)[C@H](O)[C@H]7O)[C@H](O)[C@H]6O)C(C)(C)C5CC[C@]43C)C2C1O (some centres not stated) | 9.09% [at 17.3 µM] (inactive) | –
11 | CC(C)(C)NS(=O)(=O)c1cncc(-c2cc(F)c3nc(N)nn3c2)c1 | 6.93% (inactive) | –
12 | C[C@@H]1N[C@H]2N(C1=O)c1ccccc1[C@@]2(O)C[C@@H]1C(=O)N[C@@H](C)c2nc3ccccc3c(=O)n21 | 0.662% [at 17.3 µM] (inactive) | –
